# Results reported in PubChem BioAssay AID2252 (Southern Research Specialized Biocontainment Screening …, 2010).
# Hit rate of the full screen: of about 2,300 compounds, about 1,500 (65%) were called active. The rule behind the calls is not given here. So high a share suggests a set chosen from earlier hits. These entries were drawn from the full list.
# Experiment: PubChem AID 2252;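 note: 100% = mean of untreated cell control wells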
# Details: THP-1 viability, CellTiter-Glo luminescence, 72 h; min viability: minimum viability across concentrations, stronger effect = lower value, concentration not given here; series mostly up to 50 µM; viability: at the top concentration
SMILES,viability,min viability [%]
N=c1ccccn1CC(O)COc1ccccc1 (centres undefined),84.3% (inactive),–
COc1cc(/C=C2/C(=O)NN(c3ccc(C)c(Cl)c3)C2=O)cc([N+](=O)[O-])c1O,85.9% (inactive),–
O=C(O)c1ccc(S(=O)(=O)NC2CC2)cc1,89.6% (inactive),–
C#CCOCCOCCOCCNc1nc(N2CCN(C(=O)[C@H](Cc3ccc(O)cc3)n3cc([C@@H](N)C(C)CC)nn3)CC2)nc(N2CCN(C(=O)[C@H](Cc3cc4ccccc4[nH]3)n3cc([C@@H](N)Cc4ccc(O)cc4)nn3)CC2)n1 (some centres undefined),97.5% (inactive),–
NC1=NC(c2cccc(O)c2)n2c(nc3ccccc32)N1 (centres undefined),93.1% (inactive),–
COc1ccc(CCC(=O)NCc2cn3ccccc3n2)cc1,101% (inactive),–
O=C(NC(O)C(=O)c1ccccc1)c1ccc(F)cc1 (centres undefined),90.5% (inactive),–
Cc1ccc(N2CC(C(=O)OCc3ccccc3F)CC2=O)cc1 (centres undefined),107% (inactive),–
CCn1cc(C(=O)O)c(=O)c2cc(F)c(N3CCN(C(=S)NC(=O)c4ccccc4C)CC3)cc21,94.3% (inactive),–
COCCN1CC(=O)N2C(c3cccc(OC)c3)c3[nH]c4ccccc4c3C[C@H]2C1=O (some centres undefined),94.5% [at 25 µM] (inactive),–
O=C(NC1CCCC1)c1ccc(Br)s1,80.1% (inactive),–
Cc1cccc(NCN2C(=O)c3ccccc3C2=O)c1,102% (inactive),–
Cc1cnc(NC(=O)CN2C(=O)C3CC=CCC3C2=O)s1 (centres undefined),94.9% (inactive),–
CC(C)c1ccc(C2C(C#N)=C(N)Oc3c2oc(CO)cc3=O)cc1 (centres undefined),87.6% (inactive),–
NC(=O)c1ccc(N=C2C(=O)Nc3ccc([N+](=O)[O-])cc32)cc1,93% (inactive),–
CC(/C=C\c1cccnc1)=C/C(=O)O,84.6% (inactive),–
NCCCCCc1nnc(SCc2ccc(Cl)cc2Cl)o1,90.7% (inactive),–
COc1cc2c(cc1OC)CN(C(=O)CCCN1C(=O)c3ccccc3C1=O)CC2,88.9% (inactive),–
CCOC(=O)C1=C(C(C)=O)C(c2cccnc2)C(C#N)=C(N)O1 (centres undefined),92.3% (inactive),–
O=C(CSc1nc2c(c(=O)n1-c1ccc(F)cc1)SCC2)NCc1ccco1,96.5% (inactive),–
CC(C)n1cnnc1SCC(=O)Nc1ccc(Br)cc1F,94.9% (inactive),–

SMILES,viability,min viability [%]
Cc1nn(C)c(C)c1NC(=O)c1ccc(S(=O)(=O)N(C)C)cc1,113% (inactive),–
COc1ccc(C2C3=C(CC(C)(C)CC3=O)Nc3cc4c(cc32)OCO4)cc1 (centres undefined),91.7% (inactive),–
O=c1ccnc(Sc2ncccc2[N+](=O)[O-])[nH]1,91.4% (inactive),–
CC[C@H]1OC(=O)[C@H](C)[C@@H](O[C@H]2C[C@@](C)(OC)[C@@H](O)[C@H](C)O2)[C@H](C)[C@@H](O[C@@H]2O[C@H](C)C[C@H](N(C)C)[C@H]2O)[C@](C)(O)C[C@@H](C)CN(C)[C@H](C)[C@@H](O)[C@]1(C)O,98.5% (inactive),–
COc1cc(NS(=O)(=O)c2ccc(NC(=S)Nc3ccccc3)cc2)nc(OC)n1,91.8% (inactive),–
O=C1CC(=O)CC(c2ccco2)C1,103% (inactive),–
CCn1c(CNC(=O)c2ccc(OC)cc2)nnc1SC,95.3% (inactive),–
CC(=O)c1ccc(OC(=O)c2cc3ccccc3oc2=O)cc1,96.3% (inactive),–
COc1ccc(NC(=O)c2ccc3nc[nH]c3c2)cc1,98.5% [at 25 µM] (inactive),–
COC(=O)c1cn(C(=O)c2ccco2)c2ccccc12,83.7% (inactive),–
CCN1CCN(Cc2ccc(NC(=O)c3ccc(C)c(NC(=O)C(=O)c4c[nH]c5ccccc45)c3)cc2C(F)(F)F)CC1,89.8% (inactive),–
Cn1nnnc1SCC(=O)Nc1ccccc1-c1ccccc1,86.6% (inactive),–
CCn1c(SCC(=O)Nc2oc(-c3ccccc3)c(-c3ccccc3)c2C#N)nnc1-c1ccco1,87.7% (inactive),–
Cc1ncc(CC(=O)n2cc(C(=O)c3cc(F)ccc3O)cn2)s1,92.9% (inactive),–
COc1ccc(C(CC(=O)O)NC(=O)C2CCCCC2)cc1 (centres undefined),98.9% (inactive),–
O=C(c1cccs1)N1CCN(S(=O)(=O)c2ccccc2)CC1,93.3% (inactive),–
COc1ccc(Cl)cc1NC(=O)c1cc(-c2ccccc2)on1,92% (inactive),–
C#CCOCCOCCOCCNc1nc(N2CCN(C(=O)[C@H](CCCCN)n3cc([C@@H](N)CC(C)C)nn3)CC2)nc(N2CCN(C(=O)[C@H](Cc3cc4ccccc4[nH]3)n3cc([C@@H](N)Cc4ccc(O)cc4)nn3)CC2)n1,98.8% (inactive),–
CO[C@@]1(NC(=O)C2SC(=C(C(N)=O)C(=O)O)S2)C(=O)N2C(C(=O)O)=C(CSc3nnnn3C)CS[C@@H]21 (some centres undefined),84.2% (inactive),–
CC1=NOC(=O)/C1=C/c1ccc(O)cc1,94.8% (inactive),–
Fc1ccccc1CCNCc1ccccc1,84.2% (inactive),–

SMILES,viability,min viability [%]
CCn1cc(C(=O)O)c(=O)c2cc(F)c(N3CCN(C(=O)Nc4ccccc4)CC3)cc21,82.1% (inactive),–
COc1ccc(Cl)cc1S(=O)(=O)N1CCN(C(=O)c2ccco2)CC1,94% (inactive),–
C#CCOCCOCCOCCNc1nc(N2CCN(C(=O)[C@H](Cc3ccc(O)cc3)n3cc([C@@H](N)CC(C)C)nn3)CC2)nc(N2CCN(C(=O)[C@H](Cc3ccc(O)cc3)n3cc([C@@H](N)CC(C)C)nn3)CC2)n1,102% (inactive),–
O=C(O)c1ccc(CSc2nnnn2C2CCCCC2)cc1,99.2% (inactive),–
COC(=O)c1ccc(NC(=O)c2ccccc2N(C)S(=O)(=O)c2ccccc2)cc1,80.3% (inactive),–
CCOC(=O)c1sc(N)c(C(=O)OC)c1C,83.4% (inactive),–
COc1cc(OC)nc(NC(=O)C(C)C)n1,93.5% (inactive),–
C[C@]1(OC(=O)/C=C/c2ccccc2)C[C@@H](O)[C@]2(O)C=CO[C@@H](O[C@@H]3O[C@H](CO)[C@@H](O)[C@H](O)[C@H]3O)[C@@H]21,87.5% (inactive),–
O=[N+]([O-])c1ccc(CN2CCSCC2)cc1,98.1% (inactive),–
NC(=O)c1cc(S(=O)(=O)Nc2cccc(F)c2)co1,99.6% (inactive),–
O=C(N/N=C/c1ccc(F)c(F)c1)c1cc2c(s1)-c1ccccc1CC2,97.7% (inactive),–
O=C(COc1ccc(Cl)cc1)N1CCN(C2CCCC2)CC1,110% (inactive),92.7
O=C(/C=C/c1ccccc1)OCc1cnc(Cl)s1,98.5% (inactive),–
CCOC(=O)c1cccc(NC(=O)C2CCC(CNc3c(N4CCOCC4)c(=O)c3=O)CC2)c1 (centres undefined),91.6% (inactive),–
Cc1cc(C(=O)Nc2cccnc2)on1,101% (inactive),–
O=c1c2ccccc2[nH]c2ccccc12,86.8% (inactive),–
CCN1CCN(C(=O)c2cc3ccc(OC)cc3[nH]2)CC1,97.6% (inactive),–
CC(C)(C)NC(=O)/C=C/c1ccc(C(F)(F)F)cc1,92.3% (inactive),–
COc1cccc(CNc2nn[nH]n2)c1OC,106% (inactive),–
Nc1ccc(S(=O)(=O)Nc2ccc(Cl)nn2)cc1,98.9% (inactive),–
O=C(NC1(C(F)(F)F)C(=O)Nc2c1c(=O)[nH]c(=O)n2-c1ccccc1)c1ccncc1 (centres undefined),88.6% (inactive),–
